High-throughput results: PubChem, National Center for Advancing Translational Sciences (NCATS)
Vaccinia mCherry = vaccinia inhibition (mCherry reporter). Potency, µM (top dose mostly 36.5 µM), without a hit: at the highest dose activity change, negative = inhibition, actives largely listed as inhibitors. 310,000 tested, 0.63% active. AID 720579. Vaccinia virus mCherry reporter infection, fluorescence; calls by dose curve; tested in A549 cells; note: % is set by controls: 0 for no effect and ±100 for the full control effect; nearly all actives have a fitted effect of over 35% in size
HCV inhibitor = blocks hepatitis C virus | 340,000 tested, 3.4% active | Potency, µM (top dose mostly 41.8 µM), for the others: top-dose activity change, negative = inhibition, hits mostly inhibitors | Huh7.5.1 HCVcc-Cre infection, luciferase reporter, 44 h | AID 651820; note: % is set by controls: 0 for no effect and ±100 for the full control effect
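Infectious HCV cell culture screen: compound-treated cells (1,000/well, pre-plated 4 h) are infected with HCVcc-Cre at roughly 0.5 moi and grown 44 h. Infection is quantified by luciferase signal after 15 min substrate incubation at room temperature.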
Pf growth 96h = P. falciparum growth inhibition at 96 hour, primary screen for plastid delayed-death inhibitors. P. falciparum luciferase reporter growth, 96 h. Potency, µM (highest dose often 28.7 µM), without a hit: at the highest dose activity change, negative = inhibition, actives largely listed as inhibitors. 320,000 tested, 6.9% active; note: % is set by controls: 0 for no effect and ±100 for the full control effect
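96 h incubation, 37 C, 5% CO2, of luciferase-reporter P. falciparum-infected RBCs (2% hematocrit, 0.05% parasitemia final) with test compounds; endpoint luminescence.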
Vaccinia Venus = inhibitors of vaccinia virus (Venus reporter). AID 720580. 330,000 tested, 0.46% active. Potency, µM (doses to about 36.5 µM), inactives show at the top dose activity change, negative = inhibition, actives largely listed as inhibitors. Vaccinia virus Venus reporter expression, fluorescence; calls by dose curve; tested in A549 cells; note: % is set by controls: 0 for no effect and ±100 for the full control effect; nearly all actives have a fitted effect of over 30% in size
Pf growth 48h = P. falciparum growth inhibition at 48 hours (one generation). P. falciparum luciferase growth in erythrocytes, 48 h. 310,000 tested, 5.9% active. AID 504832. Potency, µM (doses to about 28.7 µM), for the others: at the highest dose activity change, negative = inhibition, usual class: inhibitors; note: % is set by controls: 0 for no effect and ±100 for the full control effect
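Cell-based growth assay: transgenic P. falciparum expressing firefly luciferase, cultured in red cells within RPMI 1640 containing 0.5% w/v Albumax, 24 mM bicarbonate and gentamycin. A drop in luciferase activity indicates inhibition.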
NS1 function inh = influenza NS1 inhibition | Potency, µM (titrated, usually from 46.1 µM), inactives show at the top dose activity, positive = more growth | AID 2326 | 270,000 tested, 0.4% active; calls by dose curve; note: actives are rising curves; nearly all actives have a fitted effect of over 50% in size
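Growth recovery, yeast-based: influenza A NS1 expressed in S. cerevisiae causes slow growth, and suppressors are detected by OD600. The parent strain without NS1 is used as positive control.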
* hit, by the source's call; i = inactive; ? = inconclusive; . = not tested or not shown; ! = not active in a repeat; [ ] = dose if it differs, or a comment. Most compounds without a hit are left out; they make up all but 11% or so of the library. Unless noted, calls come from the whole dose curve; as a rule, active = well fitted inhibition curve with a large enough effect; inconclusive = small, poorly fitted or top-dose-only effect, or another doubt; inactive = no such curve, though single readings can be large or run the other way. Potency is the fitted concentration of half-maximal effect.

SMILES	Vaccinia mCherry	HCV inhibitor	Pf growth 96h	Vaccinia Venus	Pf growth 48h	NS1 function inh
CC1CCCN(C(=O)CN2C(=O)NC3(CCCCC3C)C2=O)C1 (configuration not stated)	-5%	-14%	26%	-3%	-10%	.
CCOc1cc(CNn2cnnc2)cc(Br)c1OCC(=O)NC1CCCCC1	.	16%	9.3µM*	.	?	6%
CCOC(=O)c1ccc(NC(=O)COC)cc1	-17%	-7%	15µM*	-12%	48%	-26%
O=c1c2ccccc2n(Cc2ccc(F)cc2)c(=O)n1C1CCCC1	.	-25%	13µM*	-9%	?	-32%
Cc1[nH]n(-c2cccc([N+](=O)[O-])c2)c(=O)c1-c1ccccc1	.	0%	13µM*	.	?	.
COc1cccc(CN2CCN(Cc3cc4ccccc4o3)CC2CCO)c1 (configuration not stated)	?	15%	-24%	-14%	-14%	20%
Oc1c(C(Nc2ccccn2)c2ccccc2)ccc2cccnc12 (configuration not stated)	11µM*	.	.	?	.	.
CCN(CC)CCOC(=O)c1ccc(NC(=O)c2nn(-c3ccc(C)cc3)c(=O)c3c2c2ccccc2n3C)cc1	5.6µM*	.	.	5µM*	.	.
CNC(=S)N1CCN(c2nc(-c3ccc(Cl)cc3)cs2)CC1	?	?	7.4µM*	-17%	?	15%
O=C(Nc1ccc(Cl)cc1)[C@@H]1[C@@H]2C(=O)N(c3ccc(Cl)cc3)C(=O)[C@@H]2[C@H]2C=CC=NN21	i	?	.	-6%	?	11%
O=[N+]([O-])c1cccc(-c2c(-c3ccccc3)ncc3ccc(F)cc23)c1	-5%	-21%	4.7µM*	-3%	-8%	.
CCOC(=O)C1CCN(C(=O)CCn2c(=O)[nH]c3ccsc3c2=O)CC1	.	12%	1%	.	4%	5%
Cc1ccc(SCC(=O)NCc2ccncc2)cc1	-7%	-5%	86%	-9%	-1%	11%
NNC(=O)c1cc(-c2ccccc2)sc1N	.	-9%	?	.	9.3µM*	14%
COc1ccc(COC(=O)c2ccc(C)c(S(=O)(=O)N3CCOCC3)c2)cc1F	-25%	?	10µM*	-13%	?	.
Cc1ccc(Nc2nc(N)nc(CN3CCCCCC3)n2)c(C)c1	.	?	10%	?	?	-5%
COc1ccc(N(CC(=O)N2CCOCC2)S(C)(=O)=O)cc1	i	35%	?	-11%	-7%	0%
O=c1c2cc([N+](=O)[O-])ccc2nc(CN2CCN(c3ccccn3)CC2)n1-c1ccccc1F	1%	-13%	13µM*	-2%	64%	0%
O=S(=O)(c1ccc(SCc2ccccc2)nc1)N1CCCC1	.	?	-21%	.	-1%	.
COc1ccccc1NC(=S)N(Cc1ccco1)Cc1cc2cc(C)cc(C)c2[nH]c1=O	-24%	?	-17%	-15%	3.3µM*	7%
CC1([N+](=O)[O-])COP(=O)(NCc2cccnc2)OC1 (configuration not stated)	i	9%	.	-9%	.	.
O=C(CCSCc1ccccc1Cl)NCc1ccc(F)cc1Cl	-5%	.	.	-2%	.	.
COc1ccc(NS(=O)(=O)c2cc(C)ccc2NC(=O)c2cc(C)oc2C)cc1	.	13µM*!	1%	?	?	2%
O=C(c1cccc(S(=O)(=O)N2CCN(c3ccccc3)CC2)c1)N1CCN(c2ccccc2O)CC1	?	?	?	-5%	10µM*	.
COc1ccc(CN(C)C(=O)CNC(=O)Cc2cccc3ccccc23)c(OC)c1OC	-14%	?	-16%	-17%	14%	11%
SMILES	Vaccinia mCherry	HCV inhibitor	Pf growth 96h	Vaccinia Venus	Pf growth 48h	NS1 function inh
COc1cccc(C(=O)Nc2ncc3c(n2)CC(C)(C)CC3=O)c1	.	-11%	15%	?	31%	-3%
CN(CC(O)COc1ccccc1F)C1CCCCC1 (configuration not stated)	-2%	2%	35%	-13%	-16%[5.75 µM]	2%
COCc1cc(C)nc(N2CCCCC2)c1C#N	?	-14%	-4%	-22%	-3%	4%
CCN1C[C@]2(COC)CC[C@H](OC)[C@@]34C1[C@]1(OCO[C@@]15C[C@H](OC)[C@H]1C[C@@H]3[C@@H]5[C@H]1OC)[C@@H](O)[C@H]24	i	-4%	26%	-18%	8%	.
CCC(C)Sc1nnc(CSc2nc(C)cc(C)n2)n1C (configuration not stated)	-1%	4%	13µM*	-6%	?	.
CNC1=CN(O)C(c2ccccc2)=c2cc(Cl)ccc2=N1	.	.	13µM*	.	19µM*	.
Cc1onc(C(=O)Nc2sc3c(c2C(N)=O)CCCC3)c1[N+](=O)[O-]	.	-7%	-6%	.	-7%	-47%
Cc1ccc(OCC(=O)N(Cc2cccc(F)c2)C2CCS(=O)(=O)C2)cc1 (configuration not stated)	.	9%	10µM*	.	?	-6%
Cc1cc2oc(=O)cc(C)c2cc1NC(=O)CCC(=O)O	-16%	-25%	-2%	-8%	.	-9%
Fc1ccccc1/C=N/Nc1nc(-c2ccccn2)nc2ccccc12	.	.	?	.	2.3µM*	6%
Fc1cccc(Nc2nc(Cl)nc(Cl)n2)c1	.	17%	2%	.	3%	2%
COc1cccc(CC(=O)Nc2ccc(S(=O)(=O)N3CCCCC3)cc2)c1	-28%	?	.	-10%	.	.
COc1ccc(C(C(=O)NC2CCCC2)N(C(=O)c2csnn2)C2CC2)cc1 (configuration not stated)	-6%	13%	1%	2%	12%	3%
COC(=O)c1ccc2c(c1)NC(=O)CS2	i	-2%	-1%	-10%	12µM*	.
CCCCCC1C(C(=O)OCC)C(=O)NC1(C(=O)OCC)C(=O)OCC (configuration not stated)	-6%	27%	.	-20%	.	.
Cc1ccc(C(=O)Nc2nc(COc3ccccc3)cs2)s1	-9%	11µM*	-16%	-28%	7%	-41%
CCN(CC)CCCNC(=O)c1ccc2c(SCC(=O)O)c3c(nc2c1)CCC3	.	6%[0.335 µM]	-21%	.	-12%	4%
CCN1CCN(c2cc(C)c3cc(NC(=O)c4cc(Br)ccc4Cl)ccc3n2)CC1	-20%	.	.	-23%	.	.
COc1ccc(C(=O)NC(c2ccc(OC)c(OC)c2)c2cc(Cl)c3cccnc3c2O)cc1 (configuration not stated)	4.5µM*	.	.	?	.	.
O=C(CSc1nc(-c2ccc(F)cc2)cc(C(F)(F)F)n1)NCc1cccs1	-8%	9%	3.3µM*	-15%	-8%	11%
Cc1nn(-c2ccc(F)cc2)c(Cl)c1/C=C/C(=O)N1CCNC(=O)C1	.	5%	13µM*	.	-23%	.
